High-throughput results deposited in PubChem BioAssay by several laboratories.
Most compounds without a hit are left out; they make up all but 27% or so of the library.
CYP2C9 inhib: blocks human cytochrome P450 2C9 | 96,000 tested, 20% active | CYP2C9 Supersomes, luciferin-H conversion, luminescence | P11712 | inhibition, % at 5 µM;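 active = blocking of liver enzyme CYP2C9 beyond about 50% at 5 µM, limit read from the data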
Target sequence (P11712 whole entry, looked up): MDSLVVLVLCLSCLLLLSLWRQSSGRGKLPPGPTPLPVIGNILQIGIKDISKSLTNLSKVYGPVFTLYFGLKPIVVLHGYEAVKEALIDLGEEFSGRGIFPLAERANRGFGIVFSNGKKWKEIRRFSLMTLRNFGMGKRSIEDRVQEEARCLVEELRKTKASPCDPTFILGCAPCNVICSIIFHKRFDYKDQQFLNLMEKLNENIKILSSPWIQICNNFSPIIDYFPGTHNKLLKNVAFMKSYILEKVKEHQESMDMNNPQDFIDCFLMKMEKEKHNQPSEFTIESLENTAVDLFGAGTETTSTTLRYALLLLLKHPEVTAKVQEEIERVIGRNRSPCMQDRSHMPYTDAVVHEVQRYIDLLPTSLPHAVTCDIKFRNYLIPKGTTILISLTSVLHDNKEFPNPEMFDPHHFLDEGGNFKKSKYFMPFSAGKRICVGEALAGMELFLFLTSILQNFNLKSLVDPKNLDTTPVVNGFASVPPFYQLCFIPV
sEH inhibitor: blocks human soluble epoxide hydrolase activity | inhibition, % at 2 µM | 91,000 tested, 0.34% active | P34913 | recombinant human sEH enzymatic activity assay; in the data active = inhibition above about 80%
CYP2C19 inh: inhibitors of human CYP2C19 | P33261 | CYP2C19 Supersomes, luciferin-H EGE luminescence, 30 min | inhibition, % at 5 µM | 96,000 tested, 21% active | AID 778;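 active = CYP2C19 inhibition above a set limit at 5 µM in the primary screen, cut at about 50% in these data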;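 note: plate controls were negative control wells for no effect and 2.5 mM tranylcypromine positive control for full effect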
CYP2C19 activ: increases human CYP2C19 enzyme activity; P33261; recombinant CYP2C19, luciferin-H EGE luminescence; active compounds read high; 0 = fully inhibited enzyme, 1 = untreated enzyme; activation factor at 5 µM; 96,000 tested, under 10 active;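 active = activation factor of at least 2 at 5 µM in the primary screen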;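 note: 0 = wells with 2.5 mM tranylcypromine and 1 = vehicle-only wells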
CYP2C9 act: activators of human CYP2C9 | P11712 | recombinant CYP2C9, luciferin-H conversion, luminescence; active compounds read high; factor 1 = untreated enzyme, 0 = blocked | activation factor at 5 µM | 96,000 tested, 1.4% active | AID 1024;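 active = activation factor of 2 or more for CYP2C9 at a 5 µM dose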;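 note: 0 = sulfaphenazole-blocked wells and 1 = vehicle-only wells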
sEH activator: increases human soluble epoxide hydrolase activity; P34913; purified human sEH enzymatic activity, activator screen; activation, % at 2 µM; 91,000 tested, 0.04% active; AID 717; in the data active = activation above about 37%
* hit, by the source's call; · = not tested or not shown.

SMILES	CYP2C9 inhib	sEH inhibitor	CYP2C19 inh	CYP2C19 activ	CYP2C9 act	sEH activator
CCc1nnc(SCc2cn3c(C)cc(C)nc3n2)n1N	-26	0	-20	1.2	1.3	-1
O=C(Nc1cccc(C(F)(F)F)c1)C1C2CC3OC(=O)C1C3C2 (stereo not given)	-42	-4	9	0.9	1.4	6
Cc1cc(C)c(NC(=O)CSc2nnc(SCC(=O)Nc3c(C)cc(C)cc3C)n2N)c(C)c1	15	0	68*	0.3	0.9	-2
Cc1ccc(S(=O)(=O)N(C)CC(=O)Nc2ccncc2)cc1	63*	-12	100*	0	0.4	12
Cc1ccc(NC(=S)NNC(=S)NCc2ccccc2)cc1	94*	12	12	0.9	0.1	-12
CCCS(=O)(=O)C(=C(Nc1ccccc1)Nc1ccccc1)S(=O)(=O)CCC	-29	8	-22	1.2	1.3	-6
CC(=O)NCc1cccc(CNC(C)=O)n1	-8	8	1	1	1.1	-8
COc1ccc(-c2cc(C(=O)Nc3c(C)nn(Cc4ccc(Cl)cc4)c3C)no2)cc1	50	-11	51*	0.5	0.5	11
COc1ccc(N2CCN(CC(O)COc3ccc4c(c3)CCC4)CC2)cc1 (stereo not given)	-21	1	58*	0.4	1.2	-1
O=C(NC1CCCC1)C(c1ccc(O)cc1)N(CC1CCCO1)C(=O)C1COc2ccccc2O1 (stereo not given)	70*	-6	56*	0.4	0.3	6
CC1CCN(C(=O)Cn2c(SCC(=O)Nc3nccs3)nc3ccccc32)CC1	79*	-2	81*	0.2	0.2	2
O=C1C(Nc2cccc(O)c2)=C(N2CCCCC2)C(=O)c2ccccc21	62*	1	39	0.6	0.4	-1
Cc1cc2c(cc(C(=O)NCc3cccnc3)n2Cc2ccc(Cl)cc2)o1	91*	·	91*	0.1	0.1	·
CCCN1/C(=C2/SC(=S)N(CC)C2=O)C=Cc2ccccc21	8	9	37	0.6	0.9	-9
Nc1nnc(CCOc2ccccc2Cl)s1	2	7	18	0.8	1	-9
O=C(CN1CCN(c2ccc(Cl)cc2)CC1)Nc1cccc(F)c1	67*	-18	39	0.6	0.3	19
COc1ccc2nc(SCC(=O)/C(C#N)=C(\C)N)[nH]c2c1	15	-11	33	0.7	0.8	13
NC(=O)CCn1c(=O)oc2ccccc21	-13	1	-15	1.2	1.1	3
Cc1ccc(NC2=C(N3CCCCC3)C(=O)c3ccccc3C2=O)cc1	28	6	43	0.6	0.7	-4
O=C(CN(Cc1ccc(F)cc1)S(=O)(=O)c1ccccc1)N1CCCCC1	45	-4	65*	0.3	0.5	2
CC(=O)N1CCC(=NNS(=O)(=O)c2cccc([N+](=O)[O-])c2)CC1	-24	-9	-10	1.1	1.2	11
CCOC(=O)C(C)On1c(-c2cccc(Cl)c2)nc2ccc([N+](=O)[O-])cc21 (stereo not given)	89*	11	88*	0.1	0.1	-8
CCc1c(C)nc(SC)n(CC#N)c1=O	-21	1	-14	1.1	1.2	-2
CN(C)C(CN1C(=O)C2CC=CCC2C1=O)c1cn(C)c2ccccc12 (stereo not given)	8	13	29	0.7	0.9	-11
COc1cc2ccccc2cc1C(=O)Nc1cccnc1	32	-1	44	0.6	0.7	0
SMILES	CYP2C9 inhib	sEH inhibitor	CYP2C19 inh	CYP2C19 activ	CYP2C9 act	sEH activator
CCCCSc1nc(C)cc(C)c1S(=O)(=O)c1ccccc1C	39	-4	75*	0.3	0.6	4
COCCn1nnnc1C(C(C)C)N1CCN(C(=O)c2ccco2)CC1 (stereo not given)	-10	-24	4	1	1.1	22
CCc1ccc(NC(=O)Nc2ccc3c(c2)N(C)C(=O)CS3)cc1	32	91*	8	0.9	0.7	-91
CCCCN(C)C(=O)c1oc2ccc(S(=O)(=O)N3CCCCCC3)cc2c1C	56*	-13	30	0.7	0.4	12
Cc1occc1-c1nnc(SCCCC(=O)c2ccc(F)cc2)n1C	54*	·	72*	0.3	0.5	·
O=C(Cn1c(=O)oc2cc(S(=O)(=O)N3CCCC3)ccc21)N1CCN(c2ccccn2)CC1	37	·	4	1	0.6	·
CCC(C(=O)Nc1ccccc1OC)n1c(C(=O)OC)cc2ccsc21 (stereo not given)	96*	-5	98*	0	0	6
CC(C)(C)NC(=O)C1CCN(C(=O)c2ccc(Br)cc2)CC1	1	3	-17	1.2	1	0
O=C(Cc1ncc(C(F)(F)F)cc1Cl)N1CCN(c2ccc(F)cc2)CC1	-248	-12	51*	0.5	3.5*	9
Cn1c(=O)c2c(nc(SCC(=O)N3CCCCCC3)n2C)n(C)c1=O	·	-14	·	·	·	10
O=C(Nc1ccc2c(c1)OCCO2)C1CCCN1S(=O)(=O)c1cccc2cccnc12 (stereo not given)	97*	·	15	0.8	0	·
CCCn1nc(C(=O)NCCc2ccc(S(N)(=O)=O)cc2)c2ccccc2c1=O	36	-12	-14	1.1	0.6	9
C=CCN(C(=O)CCC(=O)O)C1CC(=O)N(c2ccc(OCCC)cc2)C1=O (stereo not given)	5	·	9	0.9	0.9	·
O=C(Nc1cc(C(F)(F)F)ccc1N1CCOCC1)c1cn2ccccc2n1	54*	-4	0	1	0.5	4
Cn1nc(-c2ccccc2)c(C#N)c1Sc1cccc(Cl)c1	28	-6	31	0.7	0.7	5
Cn1cccc1C1Nc2ccccc2NC2=C1C(=O)CC(C)(C)C2 (stereo not given)	0	4	-33	1.3	1	-8
COc1ccc(OC)c(NC(=O)CSc2nc3ccccc3c(=O)n2CCNC(C)=O)c1	·	-28	·	·	·	28
O=C(CCS(=O)(=O)c1ccc(Br)s1)NCc1ccc2c(c1)OCO2	81*	·	35	0.6	0.2	·
O=C(Cc1ccccc1)NCCSCc1ccc(Cl)cc1	63*	21	27	0.7	0.4	-21
COc1ccc(N(CC(=O)Nc2cccc(C)c2)S(=O)(=O)c2c(C)n[nH]c2C)cc1	79*	·	95*	0	0.2	·
CC1CCc2sc(C(=O)NCc3ccc(F)cc3)cc2C1 (stereo not given)	18	12	17	0.8	0.8	-14
